An excerpt weighted towards active compounds, which were near 2.9% of everything screened.
D3 antag – qHTS of D3 Dopamine Receptor Antagonist: qHTS. D(3) dopamine receptor (Homo sapiens), P35462. D3R cells, DiscoveRx beta-arrestin luminescence, antagonist mode; stronger effect = lower value. max response, negative = inhibition, %. 360,000 tested, 2.5% active. AID 652054, 2013; in the data active = max response below about -50%; inconclusive = no clear call, values can overlap the other calls
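Cells plated overnight at 1500 cells/well, then exposed to library compounds with dopamine controls for 90 minutes at 37 degrees C. DiscoveRx reagent added for 30–60 minutes at room temperature; luminescence read, quantitative HTS format.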
B2AR arrestin – qHTS assay of beta-arrestin-biased ligands of beta2-adrenergic receptor; Beta-2 adrenergic receptor (Homo sapiens), P07550; beta-arrestin recruitment to beta2AR, cell-based reporter; Potency, µM (series often up to 46.1 µM), most hits filed as activators; 330,000 tested, 0.02% active; AID 492947, 2010; note: nearly all actives have a fitted effect of over 65% in size
Target sequence (P07550 whole entry, looked up): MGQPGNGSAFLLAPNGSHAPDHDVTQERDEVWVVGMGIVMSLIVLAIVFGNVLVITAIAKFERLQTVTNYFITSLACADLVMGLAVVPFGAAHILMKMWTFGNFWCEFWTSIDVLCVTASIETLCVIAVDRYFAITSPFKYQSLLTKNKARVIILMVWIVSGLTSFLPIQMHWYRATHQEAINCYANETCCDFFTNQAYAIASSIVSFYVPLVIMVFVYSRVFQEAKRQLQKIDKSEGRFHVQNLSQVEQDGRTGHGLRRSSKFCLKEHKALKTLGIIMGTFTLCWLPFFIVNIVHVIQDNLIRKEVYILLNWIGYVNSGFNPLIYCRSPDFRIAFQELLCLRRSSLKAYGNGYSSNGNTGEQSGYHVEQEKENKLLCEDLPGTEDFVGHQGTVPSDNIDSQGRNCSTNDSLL
Integrin act MD – qHTS for Activators of Integrin-Mediated Alleviation for Muscular Dystrophy | alpha7betagal myoblasts, beta-gal FDG fluorescence, 48 h | Potency, µM (series often up to 38.3 µM), hits mostly activators | 350,000 tested, 0.064% active; note: nearly all actives have a fitted effect of over 60% in size
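alpha7betagal+/- myoblasts (passage 13, 250/well) treated 48 h at 37C with compounds at 1:260 dilution of DMSO stock. Lysed, then beta-galactosidase activity read as FDG fluorescence (ex 480/em 540) after 30 min, with pre-read for autofluorescence.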
IDH1 R132H inh – qHTS for Inhibitors of mutant isocitrate dehydrogenase 1 (IDH1): qHTS; 390,000 tested, 0.093% active; Isocitrate dehydrogenase [NADP] cytoplasmic (Homo sapiens), O75874; Potency, µM (titrated, usually from 76.6 µM), hits mostly inhibitors; IDH1-R132H enzyme, NADPH consumption, diaphorase/resazurin fluorescence; note: nearly all actives have a fitted effect of over 65% in size
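IDH1-R132H (0.5 ug/mL dispensed) in pH 7.5 Tris buffer was preincubated 30 min with compound, then given a substrate mix of 0.016 mM NADPH and 2 mM alpha-KG for 80 min at room temperature; remaining NADPH was read by diaphorase/resazurin fluorescence.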
DRD3 agonist – qHTS of D3 Dopamine Receptor Agonist: qHTS; D3R DiscoveRx beta-arrestin cells, luminescence, 90 min; D(3) dopamine receptor (Homo sapiens), P35462; 410,000 tested, 0.58% active; max activation, %; in the data active = max activation above about 30%
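Cells at 1500/well, incubated overnight, then treated with pinned compounds (dopamine as control) for 90 min at 37 degrees C. DiscoveRx reagent added for 30 - 60 minutes at room temperature; luminescence read.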
Numbers stand for hits; . = inactive; ? = inconclusive; / = no result shown. Unless noted, calls come from the whole dose curve; as a rule, active = well fitted curve in the direction sought with a large enough effect; inconclusive = small, poorly fitted or top-dose-only effect, or another doubt; inactive = no such curve, though single readings can be large; an effect the other way counts as inactive or inconclusive.

SMILES	D3 antag	B2AR arrestin	Integrin act MD	IDH1 R132H inh	DRD3 agonist
CC1c2ccccc2SC(CCCN(C)C)c2ccccc21 (configuration not stated)	?	.	.	.	.
CCOc1ccc(NC(=O)CSc2nc3ccsc3c(=O)n2C(C)CC)cc1 (configuration not stated)	/	/	/	.	.
OCCN1CCN(CCCN2c3ccccc3Sc3ccc(C(F)(F)F)cc32)CC1	-96	.	/	.	.
Cc1ccc(C2(C)NC(=O)N(CC(=O)NC(=O)NC(C)(C)C)C2=O)cc1 (configuration not stated)	.	.	.	.	33
Cc1ccc(NC(=O)Cn2c(-c3cncs3)nc3ccccc32)c(Br)c1	/	/	/	.	.
Clc1ccc(SCCOCCN2CCOCC2)cc1	?	.	.	.	.
CCC(=O)N1c2ccc(S(=O)(=O)CCC(=O)Nc3ccc(Br)c(C)c3)cc2CC1C (configuration not stated)	/	/	/	.	.
O=C(c1ccccc1)N1CCCc2ccccc21	.	.	.	.	.
Cc1csc(=N)n1CC(=O)N1CCc2ccccc21	-85.7	.	.	.	.
CCN(CCCc1ccccc1)CCCc1ccccc1	-96	.	/	.	.
CCc1nc2c(OCCC3CCCCC3)cccn2c1N(C)C(=O)COc1ccccc1	.	/	/	/	.
CCCCSc1nc2sc3c(c2c(=O)n1-c1ccccc1C)CC(C)(C)OC3	/	/	/	.	.
CCOc1cc(CNc2ccc(O)cc2)cc(Cl)c1OCc1ccccc1	/	/	/	.	.
CCOC(=O)C1=C(N)OC(C)=C(C#N)C1c1ccco1 (configuration not stated)	.	.	.	.	.
COc1ccc(N2CCN(C(=O)Cn3nnc(-c4cccs4)n3)CC2)cc1	-103	.	.	.	.
O=Cc1cc(Cl)ccc1OCCN1CCC(Cc2ccccc2)CC1	?	.	.	.	.
CC(=O)Nc1ccc(NC(=O)C(C)OC(=O)CNS(=O)(=O)/C=C/c2ccc(C)cc2)cc1 (configuration not stated)	-54	.	.	.	.
CC(CCN1CCN(c2ccc(F)cc2)CC1)c1ccccc1 (configuration not stated)	-76.4	.	.	.	.
COc1ccc(NC(=O)C(=O)NCCN2CCN(C(=O)c3ccco3)CC2)cc1	.	.	.	.	56
COc1ccc(-c2nc(-c3ccc(NC(=O)c4ccc(Br)o4)cc3)no2)cc1OC	.	.	.	.	38
CN=C1SC(CC(=O)Nc2ccc(F)cc2F)C(=O)N1/N=C/c1ccc(OC(F)F)c(OC)c1 (configuration not stated)	.	.	.	.	.
CC1CN(CCOCCSc2ccccc2)CC(C)O1 (configuration not stated)	-67	.	.	.	.
COc1ccccc1NC(=O)C(=O)Nc1ccccn1	-83.6	.	.	.	.
Cc1cccc(Cn2c(=O)n(CCc3ccccc3)c(=O)c3sc4ccccc4c32)c1	/	/	/	.	.
CCOc1ccccc1NC(=O)CCSc1nc2n[nH]c(C)c2c(=N)n1-c1ccccc1Cl	.	.	.	.	30.3
SMILES	D3 antag	B2AR arrestin	Integrin act MD	IDH1 R132H inh	DRD3 agonist
COc1ccc(C(=O)Oc2c(Sc3ccc(C)cc3)c(C)nn2C(C)(C)C)c(OC)c1	/	/	/	.	.
COc1ccc(NC(=O)c2cnc3sccn3c2=O)cc1	-52.5	.	.	.	.
CC(=O)NC(c1cccc([N+](=O)[O-])c1)c1c(OC(C)=O)ccc2ccccc12 (configuration not stated)	-68	/	.	.	.
COc1cccc(C(C(=O)NCc2ccco2)N(C(=O)Cn2nnc3ccccc32)C2CC2)c1OC (configuration not stated)	-53.3	.	.	.	.
CCCCN(C)CCCNC(=O)c1ccc2nc(N3CCCCC3)sc2c1	/	/	/	.	.
Cc1sc(NC(=O)c2ccco2)c(C(c2cccnc2)N2CCN(CCO)CC2)c1C (configuration not stated)	.	.	.	.	.
COc1cc(CN2CCN(c3ccccc3F)CC2)cc(OC)c1O	?	.	.	.	43
CN1CCN(C(c2ccc(C(F)(F)F)cc2)c2ccc3cccnc3c2O)CC1 (configuration not stated)	?	.	.	.	.
CCCCN(CCCC)C(=S)[S-].CCCCN(CCCC)C(=S)[S-].[Zn+2]	/	/	/	/	.
CCOC(=O)c1c(C)[nH]c(C(=O)OCc2csc(CC(=O)Nc3ccccc3C)n2)c1C	.	.	.	.	36
C[C@@H](O)[C@H]1C(=O)N2C(C(=O)O)=C(SCCN=CN)C[C@H]12	/	/	/	/	.
CCCCN1C(=O)C(CC(=O)NC2CCCC2)CC(C(=O)N2CCOCC2)=C1C (configuration not stated)	.	/	.	.	.
COc1ccc(C(CNC(=O)c2cc3c(s2)CCC(C)C3)N2CCCC2)cc1 (configuration not stated)	-105.0	.	.	.	.
COc1ccc(C(=O)NCCS(=O)(=O)N2CCc3ccccc3C2)cc1OC	.	.	.	.	.
CCN1CCN(S(=O)(=O)c2ccc(Cl)c(C(=O)Nc3ccc(OC(F)F)cc3)c2)CC1	.	.	.	.	.
CCN1CCN(c2sc(S(C)(=O)=O)nc2S(=O)(=O)c2ccc(C)cc2)CC1	.	.	.	.	.
CC(C)(CN1CCN(C(c2ccccc2)c2ccccc2)CC1)NS(=O)(=O)c1ccccc1	-52.6	.	.	.	.
COc1ccc(CNC(=O)c2ccc3c(c2)N(Cc2ccccc2C)C(=O)c2ccccc2S3=O)cc1 (configuration not stated)	/	/	/	.	.
CC(CN1CCN(c2ccccc2)CC1)c1ccccc1 (configuration not stated)	-64.3	.	.	.	.
Cc1cccc(NC(=O)COC(=O)CN2CCCCCC2=O)c1C	.	.	.	.	.
